Screening data: PubChem, University of Kansas High Throughput Screening Laboratory
Pf apPOL inh: Pf-apPOL DNA polymerase inhibition; Recombinant Pf-apPOL, molecular beacon fluorescence, 1.5 h; inhibition, % at 10 µM; 0.25% of 210,000 active
mHTT CaM bind: inhibitors of human mutant huntingtin-calmodulin interaction. P42858. AlphaScreen His-mHTT/GST-CaM binding, luminescence. inhibition, % at 15 µM. 3.6% of 190,000 active. AID 1671202;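 further: 0% = both proteins with DMSO and 100% = one protein alone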
Numbers without * were called inactive; x = no result given; ! = a repeat was not active. This is a sample that favours compounds with a hit; in the whole collection about 3.5% have one here. No stated cut-off is given here; in the data, active means inhibition above about 50%; inactive means the rest.

SMILES | Pf apPOL inh | mHTT CaM bind
COc1ccccc1C=C1Oc2c(ccc3c2CN(Cc2cccnc2)CO3)C1=O | -27.8 | 41.7
COc1ccc(C2C3=C(Nc4ncnn42)c2ccccc2OC3c2cccc(OC)c2)cc1 (configuration not stated) | -5.1 | 56.0*
O=C(Cn1cnc(-c2ccc(F)cc2)cc1=O)NCc1ccco1 | -0.8 | -16.2
CC1CCC2(CC1)CC[C@@H]2NCc1cccs1 (some centres not stated) | -8.4 | 0.1
CCOc1ccc(C2C(=O)c3ccccc3C2=O)cc1 | -0.6 | -3.9
CC[C@@H]1CC=C[C@H]2[C@H]1C(=O)N(Cc1ccccc1)[C@H]2c1ccoc1 | -0.7 | 84.8*
CC(C)CCNC(=O)N1CC2CCCN2c2ccccc21 (configuration not stated) | -2.9 | 55.9*
COc1ccc(-c2coc3c4c(ccc3c2=O)OCN(Cc2ccco2)C4)cc1OC | -3.7 | 1.4
CC(C)c1cc(C2CCCN2C(=O)Nc2ccccc2Br)on1 (configuration not stated) | -0.9 | -2.8
CCCCNC(=O)OCCCN1CCC2(CCC(c3ccccc3)CC2)C1=O (configuration not stated) | -5.7 | 9.6
O=C(C1CCCC1)N1CCC(O)(c2ccccc2)C(N2CCCC2)C1 (configuration not stated) | -2.2 | -1.7
Cc1ccc(-c2cn3c(CC(=O)NCc4cccs4)csc3n2)cc1 | -20.8 | 51.9*
Nc1ccccc1C(=O)NNC(=O)c1ccc(Cl)cc1 | 7.4 | x
O=[N+]([O-])c1cc(CN2CCCCC2)c2cccnc2c1O | 0.4 | 100.3*
Oc1ccc2ccccc2c1C(c1cccs1)N1CCCCC1 (configuration not stated) | 6.3 | x
CN1CCc2cc(C(CNC(=O)Cc3cccc4ccccc34)N3CCOCC3)ccc21 (configuration not stated) | -37.9 | 60.9*
CC(=O)NC(c1ccc(Cl)cc1Cl)c1ccc2cccnc2c1O (configuration not stated) | 1.8 | 100.0*
O=C1S/C(=C\c2ccc(F)cc2)C(=O)N1CNc1ccc(Br)cc1 | -3.6 | 24.0
COc1ccc(NC(=O)C2CCCN(c3cn[nH]c(=O)c3)C2)cc1OC (configuration not stated) | 7.9 | 6.9
COc1ccccc1CNC(=O)CN1CCC2(CC1)N=C(c1cccc(C)c1)C(=O)N2 | -4.1 | 38.3
Fc1ccc(-c2noc(-c3ncn4c3COC(c3ccccc3Cl)C4)n2)cc1 (configuration not stated) | -3.9 | 19.0
Cc1cc(C)n(-c2ccccc2F)c(=O)c1C(N)=O | -0.2 | 4.0
COc1ccc2oc(=O)c(-c3csc(NC4CCCCC4)n3)cc2c1 | -0.7 | -69.0
CC1=CC(=O)C(C(C)C)=CC1=NS(=O)(=O)c1ccc([N+](=O)[O-])cc1 | -6.4 | 50.0
COc1ccc(C2CCCN2C(=O)c2c(OC)cccc2OC)cc1 (configuration not stated) | -9.6 | 3.6
SMILES | Pf apPOL inh | mHTT CaM bind
CCc1cc(-c2n[nH]c(C)c2Oc2ccccc2)c(O)cc1O | -9.8 | 81.0*
COc1ccc(C(=O)Nc2nc3ccc(C)cc3s2)cc1[N+](=O)[O-] | -23.1 | 1.9
NNC(=O)c1nc[nH]c1C(=O)Nc1ccccc1 | -6.7 | 81.3*
CCOc1ccccc1N1CCN(C(=O)c2ccccc2C)CC1 | -6.2 | 4.3
CSc1scc2c1C(=O)C(=CN(C)C)CC2 | 93.0* | x
O=[N+]([O-])c1cc(CN2CCOCC2)c2cccnc2c1O | -60.3 | 100.0*
O=C1Nc2ccc(Br)cc2/C1=C/c1cccs1 | 1.2 | 58.0*
CC1CCCCN1C(=O)c1ccc(Cl)cc1[N+](=O)[O-] (configuration not stated) | -1.0 | 0.4
O=C1[C@H](Cc2ccccc2)NC/C=C\C[C@@H](c2ccc(Cl)cc2)N1Cc1ccccc1 | -3.4 | 92.9*
CN(C)S(=O)(=O)Oc1ccc(-c2noc(-c3ccc(Oc4cc(Cl)cc(Cl)c4)o3)n2)cc1 | 58.6* | x
Cc1ccc(C(=O)Nc2sc(C)c(C)c2C(N)=O)o1 | 0.7 | 2.1
Cc1ccnc(NC(c2cccc(C)n2)c2ccc3cccnc3c2O)c1 (configuration not stated) | 2.9 | 87.0*
CCOc1ccccc1C(=O)N1CCC(CCOC)CC1 | 67.0* | -4.2
Cc1ccc(OCCCN(C)C)cc1C | -4.6 | 6.9
O=C1[C@H](Cc2ccccc2)NCCCC[C@@H](c2ccco2)N1Cc1ccccc1 | -3.3 | 26.9
COc1ccc(N2COc3cc4c(cc3C2)OCO4)cc1 | -8.3 | 7.0
CN(C(=O)Cc1c(C(=O)O)[nH]c2ccc(Cl)cc12)c1cccc(C(F)(F)F)c1 | -5.4 | 11.0
COc1ccc(-c2csc(Nc3ncccc3C)n2)cc1C | 4.6 | 26.0
O=C(NCCCn1cccn1)c1cn2ccccc2n1 | -2.6 | -2.1
CCCC(C(=O)O)N1C(=O)C(=Cc2cccc(OC)c2OC)SC1=S (configuration not stated) | -27.6 | 22.0
COc1ccccc1-n1ncc2c([N+](=O)[O-])cc([N+](=O)[O-])cc21 | -8.8 | 8.0
Cc1nc(SCc2ccccc2F)[nH]c(=O)c1CC(=O)N1CCc2ccccc2C1 | -5.2 | -5.7
COc1ccc(C=C2Oc3cc(OCC(=O)OC(C)C)ccc3C2=O)cc1OC | -3.9 | -12.0
Cc1ccc(C(=O)c2ccc(C)c(N)c2)cc1N | -9.1 | 9.5
Nc1ccnc(=O)[nH]1 | 105.3* | x
SMILES | Pf apPOL inh | mHTT CaM bind
CCC(=O)Nc1nc(C)c(-c2csc(Nc3ccccn3)n2)s1 | -0.3 | 41.0
COCCNC(=O)C1CCN(Cc2cc(OC)c(OC)c(OC)c2)CC1 | -5.8 | -4.1
Cc1[nH]nc(-c2ccc(O)cc2O)c1Oc1ccccc1F | -9.4 | 41.7
COc1ccc2c(c1)CN(c1ccc(Cl)cc1)CO2 | -8.1 | 51.0*
Nc1nc(CSc2ncccn2)nc(Nc2ccccc2)n1 | -3.5 | -1.4
Cn1c(=O)c(C(=O)Nc2nc3ccc(Br)cc3s2)c(O)c2ccccc21 | -2.7 | 3.0
COc1cc(/C=C2\C(=O)ON=C2C)cc(Cl)c1OCc1cccc(F)c1 | 0.0 | 86.0*
Cc1nnsc1C(=O)NCC(C)(O)c1ccccc1 (configuration not stated) | -6.6 | -5.4
C=CCC1(NCc2ccccc2)CCCC1 | -6.4 | -8.9
CCCC(=O)N1CCCC1c1nc2cc(-c3ccc(N(C)C)cc3)ccc2o1 (configuration not stated) | -8.2 | 86.2*
CN(C)c1ccc(C(=O)Nc2cc(-c3ccsc3)no2)cc1 | 0.0 | -3.3
O=[N+]([O-])c1cccc(Nc2nc(-c3ccccn3)cs2)c1 | -2.8 | 48.0
Cc1nc(NC(=O)c2ccc(-n3cccc3)cc2)sc1C(=O)N(C)C | 20.8 | 3.4
Cc1ccc(C2=N/C(=C\C(Br)=C\c3ccccc3)C(=O)O2)cc1[N+](=O)[O-] | 2.0 | 57.0*
Oc1cccc(Nc2nc(-c3ccc(Cl)cc3)cs2)c1 | -5.1 | 97.1*
CCCC1=NN(c2nc3ccccc3s2)C(=O)/C1=C/N(C)C | -16.4 | -2.0
Cn1cc(C2=CCN(C(=O)NC(C)(C)C)CC2)c2cccnc21 | -3.2 | 11.9
